MCF10A rereplic: inducers of DNA re-replication in MCF 10A breast cells; MCF 10A DNA re-replication, Hoechst nuclear intensity, 48 h; Potency, µM (series often up to 46.1 µM), hits mostly activators; hit rate 2.9% among 350,000; note: nearly all actives have a fitted effect of over 50% in size
SW480 rereplic: inducers of DNA re-replication in SW480 colon cancer cells; Potency, µM (top dose mostly 46.1 µM), actives largely listed as activators; AID 624297; hit rate 1.8% among 340,000; SW480 DNA re-replication, Hoechst DNA content imaging, 48 h; note: nearly all actives have a fitted effect of over 55% in size
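Per well, 250 cells were exposed to pinned compound for 48 hr. Nuclear DNA was visualised with Hoechst (40 min, 37 C) and total object intensity recorded by fluorescence scanning.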
RORg inh: blocks mouse ROR gamma transcriptional activity; Drosophila S2 Gal4-RORgamma UAS-luciferase reporter, 20 h; Potency, µM (highest dose often 53.6 µM), actives largely listed as inhibitors; hit rate 5.4% among 310,000; AID 2551; note: nearly all actives have a fitted effect of over 60% in size
Target sequence (P51450 whole entry, looked up, the tested form may be a part): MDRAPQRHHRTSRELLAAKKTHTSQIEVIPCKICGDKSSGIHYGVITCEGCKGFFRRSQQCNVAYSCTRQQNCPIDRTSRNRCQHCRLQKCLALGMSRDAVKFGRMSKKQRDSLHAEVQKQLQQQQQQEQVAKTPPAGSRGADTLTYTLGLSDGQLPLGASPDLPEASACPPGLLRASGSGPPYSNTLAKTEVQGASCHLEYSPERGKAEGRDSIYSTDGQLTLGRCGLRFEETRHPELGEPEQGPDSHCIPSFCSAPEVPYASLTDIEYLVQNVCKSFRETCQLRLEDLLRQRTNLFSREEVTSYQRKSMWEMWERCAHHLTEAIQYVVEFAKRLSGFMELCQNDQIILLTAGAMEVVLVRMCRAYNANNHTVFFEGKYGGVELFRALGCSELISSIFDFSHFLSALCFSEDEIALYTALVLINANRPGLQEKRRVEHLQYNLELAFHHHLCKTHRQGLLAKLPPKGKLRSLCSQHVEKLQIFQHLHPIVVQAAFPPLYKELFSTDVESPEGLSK
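Stable Schneider cell line, Gal4 DNA-binding domain fused to ROR gamma, UAS-luciferase. Cmpd 1 hr RT → CuSO4 700 uM final → 20 hr RT → luciferase reagent 10 min → luminescence.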
ELG1 DNA repair: inhibitors of ELG1-dependent DNA repair in HEK293T cells; HEK293T ELG1-luciferase reporter, luminescence, 16 h; DNA damage induced by 5-fluorouridine; hit rate 2.3% among 330,000; Potency, µM (top dose mostly 46.1 µM), hits mostly inhibitors; note: nearly all actives have a fitted effect of over 55% in size
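Cells (2,000 per well) received 5-fluorouridine plus test compound or DMSO and were incubated 16 hr at 37 °C, 5% CO2. Luciferase activity was read by luminescence 30 min after ONE-Glo addition; signal suppression marked inhibition of damage-induced ELG1 function.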
VP16 counter: inhibits Gal4-VP16 luciferase reporter, ROR gamma counter-screen. Drosophila S2 Gal4-VP16 UAS-luciferase, luminescence, 20 h. Potency, µM (titrated, usually from 53.6 µM), usual class: inhibitors. hit rate 3.5% among 310,000. AID 2546;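 note: Gal4-VP16 expression switched on by copper sulfate through the metallothionein promoter; nearly all actives have a fitted effect of over 50% in size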
Each line names hits and unclear results; the compound was inactive in the other large screens; ! = a repeat was not active. A selection: hits, their analogues and other compounds. The true share with any hit is near 10%. Calls come from the whole dose curve; as a rule, active = well fitted curve in the direction sought with a large enough effect; inconclusive = small, poorly fitted or top-dose-only effect, or another doubt; inactive = no such curve, though single readings can be large; an effect the other way counts as inactive or inconclusive.

Cc1ccc(NC(=S)NCc2ccc3c(c2)cc(C)n3C)c(C)c1	MCF10A rereplic inconclusive, RORg inh 1µM, ELG1 DNA repair inconclusive, VP16 counter 12.6µM
CCOc1ccc(NC(=O)CN2CCN(C3c4ccccc4-c4ccccc43)CC2)cc1	MCF10A rereplic inconclusive, RORg inh inconclusive, ELG1 DNA repair 13µM
Cc1cc(-c2csc(NC(=O)c3cccc(S(=O)(=O)N(C)C)c3)n2)c(C)n1-c1ccccc1	ELG1 DNA repair inconclusive
COC(=O)C1=C(C(=O)OC)[C@]2([C@H]3CC=CCN[C@@H](Cc4ccccc4)C(=O)N3Cc3ccccc3)C=C[C@H]1O2	none (no result: RORg inh, ELG1 DNA repair, VP16 counter)
CCc1nc(CNC(=O)C2CCC(=O)N(Cc3ccccc3F)C2)no1 (configuration not stated)	none
O=S(=O)(c1ccc(Br)c2nsnc12)N1CCOCC1	MCF10A rereplic 20.6µM, SW480 rereplic inconclusive
Cc1cc(C(=O)NNC(=S)NC(=O)/C=C/c2ccccc2Cl)n[nH]1	MCF10A rereplic inconclusive, RORg inh inconclusive, VP16 counter 13µM
COC(=O)C/C=C\[C@@H](C)[C@@H](CO)NS(=O)(=O)c1ccc(C)cc1	none (no result: MCF10A rereplic, SW480 rereplic, ELG1 DNA repair)
COc1cc(C(=O)NCCC(=O)N2CCCCC2)cc(OC)c1OC	none
O=C1C(Nc2cccc(O)c2)=C(N2CCCCC2)C(=O)c2ccccc21	ELG1 DNA repair 13µM, VP16 counter inconclusive
CCC(C(=O)Nc1ccc(S(=O)(=O)Nc2ncccn2)cc1)c1ccccc1 (configuration not stated)	none
COc1cccc2cc(-c3cc(=O)oc4cc(C)c(OCC(C)=O)cc34)oc12	SW480 rereplic 6.5µM, ELG1 DNA repair 5.2µM
CCn1c(SCC(=O)N/N=C/C=C/c2ccco2)nc2ccccc21	MCF10A rereplic 21µM, SW480 rereplic 16µM, RORg inh inconclusive, VP16 counter 16µM
Fc1ccc(C(c2ccc(F)cc2)N2CCN(C/C=C/c3ccccc3)CC2)cc1	MCF10A rereplic 23µM, SW480 rereplic inconclusive, VP16 counter inconclusive
COc1ccc(S(=O)(=O)N2CCCCCC2)cc1C(=O)NCc1ccc(C)cc1	ELG1 DNA repair inconclusive (no result: RORg inh, VP16 counter)
CCOc1ccc(NC(=S)N(CCOC)C2CCN(C(C)C)CC2)cc1	none
Cn1c(SCc2n[nH]c(=S)n2-c2ccccc2)nnc1-c1ccccc1	none
Cc1csc(SCC(=O)NCc2ccccc2)n1	none
O=C(CSc1nnnn1-c1ccccc1)N1CCCc2ccccc21	none
COc1cc(NC(=O)CN2CCN(c3ccccc3O)CC2)c(C)cc1[N+](=O)[O-]	RORg inh inconclusive, ELG1 DNA repair 21µM (no result: SW480 rereplic)
Oc1c(C=Nc2cccc3cccnc23)sc2ccccc12	RORg inh 1.8µM, ELG1 DNA repair inconclusive, VP16 counter 1.4µM (no result: MCF10A rereplic, SW480 rereplic)
O=C(Cn1ncc(Cl)c(Cl)c1=O)Nc1ccc2c(c1)OCO2	MCF10A rereplic 0.73µM, ELG1 DNA repair 6.5µM (no result: RORg inh, VP16 counter)
CSc1ccccc1NC(=S)NC1CCCC1	SW480 rereplic inconclusive, RORg inh 6.31µM, VP16 counter 7.08µM
CCC(=NCc1ccccc1)c1c(C(F)(F)F)[nH]n(-c2nc3ccccc3s2)c1=O	RORg inh 8.9µM, ELG1 DNA repair inconclusive
C=C1C(=O)O[C@@H]2[C@H]1[C@@H](OC(=O)/C(C)=C/C)C/C(C)=C\C(=O)/C=C(\C)[C@@H]2O	SW480 rereplic inconclusive, RORg inh inconclusive, ELG1 DNA repair inconclusive, VP16 counter 11µM
COc1ccc(CCNc2nc(-c3cccnc3)cs2)cc1OC	RORg inh inconclusive, ELG1 DNA repair inconclusive
Cc1ccc(COC(=O)c2cc(S(=O)(=O)N3CCOCC3)ccc2C)cc1	ELG1 DNA repair 23µM (no result: RORg inh, VP16 counter)
COc1ccc(CCNC(=O)c2cc3c(=O)n4ccccc4nc3n(CC3CCCO3)c2=N)cc1 (configuration not stated)	MCF10A rereplic inconclusive (no result: RORg inh, ELG1 DNA repair, VP16 counter)
N#CCCN(C(=O)COC(=O)C12CC3CC(CC(O)(C3)C1)C2)c1ccc(F)cc1	none (no result: RORg inh, VP16 counter)
CCC(C(=O)NCc1ccc(F)cc1)N(CCc1ccccc1)C(=O)c1snc(C(N)=O)c1N (configuration not stated)	MCF10A rereplic inconclusive, SW480 rereplic inconclusive
O=C(Nc1ccc([N+](=O)[O-])cc1Cl)c1cc(Cl)ccc1O	MCF10A rereplic inconclusive, SW480 rereplic 3.2µM!, RORg inh 1.3µM, ELG1 DNA repair inconclusive, VP16 counter 1.3µM
O=C(CN1CCOCC1)NNC(=S)Nc1ccccc1	VP16 counter 1.3µM
CCN(CC)CCC(C)OC(=O)c1ccc(O)cc1O (configuration not stated)	none
Cn1cccc1C(=O)NC1CCCCC1	ELG1 DNA repair inconclusive (no result: RORg inh, VP16 counter)
Cc1ccc(/C=N/N=C2/NC(=O)C(CC(=O)Nc3ccccc3)S2)o1 (configuration not stated)	MCF10A rereplic inconclusive, RORg inh 11µM
O=C1OC(C(=O)O)Cc2ccccc21 (configuration not stated)	MCF10A rereplic 18µM, SW480 rereplic inconclusive
CN(c1ccccc1)c1ccc(/C=C/[N+](=O)[O-])cc1	MCF10A rereplic 7.3µM, SW480 rereplic 21µM, RORg inh inconclusive, ELG1 DNA repair inconclusive, VP16 counter inconclusive
S=c1[nH]nc(CSc2nc3ccccc3s2)o1	RORg inh 14µM, VP16 counter inconclusive
O=C(COC(=O)C1Cc2ccccc2CN1C(=O)c1ccccc1Cl)Nc1ccc(N2CCOCC2)cc1 (configuration not stated)	ELG1 DNA repair inconclusive
COc1ccc(NC(=O)C2C3C=CC4(O3)C2C(=O)N(CCN2CCCCC2)C4C(=O)NC2CCCC(C)C2C)cc1 (configuration not stated)	MCF10A rereplic inconclusive, SW480 rereplic 26µM
COc1ccc(Cl)cc1NC(=O)CN(C)C(=O)c1cc(=O)c2ccccc2o1	SW480 rereplic inconclusive, ELG1 DNA repair inconclusive (no result: RORg inh, VP16 counter)
COc1ccc2c(C)cc(SCc3c(C)noc3C)nc2c1	MCF10A rereplic 12µM, SW480 rereplic inconclusive
O=C(NCCc1ccc(Cl)cc1)c1ccc(S(=O)(=O)N2CCCC2)cc1	none (no result: RORg inh, VP16 counter)
Cc1cccc(C(=O)NC(=S)NNC(=O)Cc2ccccc2)c1	RORg inh 10µM
Cn1c(=N)n(CC(=O)O)c2ccccc21	none
c1ccc2c(c1)ccc1nnnn12	MCF10A rereplic inconclusive (no result: RORg inh, ELG1 DNA repair, VP16 counter)
Nc1ccccc1Sc1nc2ccccc2[nH]1	SW480 rereplic inconclusive, RORg inh 3.55µM, ELG1 DNA repair inconclusive, VP16 counter 12.6µM
COc1ccc(N2CCN(CCNC(=O)c3ccc4c(c3)[nH]c(=S)n3c5ccccc5nc43)CC2)cc1	SW480 rereplic 7.31µM, RORg inh 6.31µM, ELG1 DNA repair inconclusive, VP16 counter 3.55µM
CCc1noc(C)c1C(=O)Nc1nc(-c2ccc(Cl)cc2Cl)cs1	MCF10A rereplic 16.4µM, RORg inh inconclusive, ELG1 DNA repair inconclusive, VP16 counter inconclusive
COc1cc(/C=C/C(=O)OCC(=O)Nc2ccc(NC(C)=O)cc2)cc(S(=O)(=O)N2CCc3ccccc32)c1OC	ELG1 DNA repair 21µM
